# Measurements taken from PubChem BioAssay.
# Tests used:
# [1] = target: Tumor necrosis factor receptor superfamily member 10B (Homo sapiens) (UniProt O14763); assay: caspase-8 TRAIL sensitization, hit retest, confirmation, cell-based, NB7+caspase-8, with/without TRAIL, luminescence panel (AID 651596); details: NB7 neuroblastoma + caspase-8, TRAIL sensitization, luminescence viability, with TRAIL, mean of runs, at 10 µM, stronger effect = higher value
# [2] = as above; details: NB7 neuroblastoma + caspase-8, without TRAIL, luminescence viability, without TRAIL, mean of runs, at 10 µM
# Chain of Tumor necrosis factor receptor superfamily member 10B (Homo sapiens) (O14763 whole entry, looked up): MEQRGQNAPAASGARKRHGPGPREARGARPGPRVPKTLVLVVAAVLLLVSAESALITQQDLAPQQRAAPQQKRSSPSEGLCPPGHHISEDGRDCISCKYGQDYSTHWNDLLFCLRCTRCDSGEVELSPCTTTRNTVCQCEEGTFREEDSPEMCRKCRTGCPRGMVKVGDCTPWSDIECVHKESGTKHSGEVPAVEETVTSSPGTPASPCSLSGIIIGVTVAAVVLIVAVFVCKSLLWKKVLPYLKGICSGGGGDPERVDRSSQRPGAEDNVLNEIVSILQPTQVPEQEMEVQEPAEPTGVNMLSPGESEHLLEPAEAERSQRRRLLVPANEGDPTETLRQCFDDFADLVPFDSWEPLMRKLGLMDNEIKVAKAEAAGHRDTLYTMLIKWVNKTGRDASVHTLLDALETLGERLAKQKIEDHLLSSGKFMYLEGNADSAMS
smiles,measurement,setting,value
C#CC(=O)N(c1cccc(OC)c1)C(C(=O)NC1CCCC1)c1cccs1 (centres undefined),activity,[1],99.4%
same,activity,[2],99.5%
O=C(Nc1ccc2c(c1)OCCO2)Nc1ccc2c(c1)OCO2,activity,[1],81.4%
same,activity,[2],79.5%
O=C(Nc1ccc(Cl)c(Cl)c1)Nc1ccccc1C(=O)O,activity,[1],44.6%
same,activity,[2],42.5%
O=C(/C=C/Nc1ccccc1F)c1ccc(Br)cc1,activity,[1],62.2%
same,activity,[2],59.5%
CCc1ccc(/C=N/NC(=O)c2c[nH]c3ccccc23)s1,activity,[1],21.7%
same,activity,[2],20.4%
Cc1ccc2c(c1)sc(=NC(=O)c1cccs1)n2C,activity,[1],91.1%
same,activity,[2],90.7%
COc1ccccc1-c1cc2nc(-c3ccccc3)cc(N3CCN(C(=O)c4ccoc4)CC3)n2n1,activity,[1],78.4%
same,activity,[2],62.7%
CC(C)C[C@H](NC(=O)c1nc[nH]c1C(=O)N[C@@H](CC(C)C)C(=O)OC(C)(C)C)C(=O)OC(C)(C)C,activity,[1],72.4%
same,activity,[2],63.2%
Cc1cccc(-n2ncc3c(N4CCOCC4)ncnc32)c1,activity,[1],85.7%
same,activity,[2],88.5%
Fc1cccc(/C=N/Nc2nncc3ccccc23)c1,activity,[1],79.5%
same,activity,[2],78.8%
Cn1c(/C=C/c2ccc([N+](=O)[O-])o2)nc2ccccc2c1=O,activity,[1],50.8%
same,activity,[2],73.9%
C(=N\NC1=Nc2cccc3cccc1c23)/c1ccccc1,activity,[1],34.3%
same,activity,[2],14.2%
CCOC(=O)C1=CCN(S(=O)(=O)c2ccccc2Cl)C1c1cccc(F)c1 (centres undefined),activity,[1],-2.9%
same,activity,[2],11.8%
COC(=O)c1sc(NC(=S)NC(=O)c2ccccc2C)nc1C,activity,[1],58%
same,activity,[2],61.3%
CCC(=O)Nc1ccc(NC(=O)c2ccco2)cc1,activity,[1],35.1%
same,activity,[2],41.4%
O=C(Oc1c(CN2CCOCC2)cc(Cl)c2cccnc12)c1ccccc1Br,activity,[1],53.5%
same,activity,[2],52.8%
Cc1csc(NC(=S)NC(=O)c2ccccc2)n1,activity,[1],67.7%
same,activity,[2],53.1%
O=[N+]([O-])c1ccc(/C=C/c2ccc3ccccc3n2)cc1,activity,[1],70.2%
same,activity,[2],68.5%
c1ccc2[nH]c(-c3ccc4c(c3)OCO4)nc2c1,activity,[1],77.4%
same,activity,[2],79.3%
O=C(Nc1ccc2c(c1)OCCO2)c1ccc(Br)s1,activity,[1],74.3%
same,activity,[2],66.8%
C#CCN(C[C@@H]1[C@@H](OC(=O)NCCCCCC)[C@@H](OC(=O)NCCCCCC)Cn2c(=O)ccc(=O)n21)S(=O)(=O)c1ccc(C)cc1,activity,[1],96.2%
same,activity,[2],92.3%
CN(C)c1cccc(C(=O)N/N=C/c2ccsc2)c1,activity,[1],65%
same,activity,[2],40.4%
Cc1ccc(/C=C(\C#N)c2nc3ccccc3[nH]2)s1,activity,[1],69.8%
same,activity,[2],72%
Fc1cccc(CSc2nc3ccncc3[nH]2)c1,activity,[1],55.2%
same,activity,[2],54.4%
Cc1ccc(Nc2nc(N)c3ccccc3n2)cc1Cl,activity,[1],75.7%
same,activity,[2],73.1%
O=C(COc1ccc2c(c1)OCO2)Nc1nccs1,activity,[1],52.9%
same,activity,[2],54%
Cc1ccc(-c2nnc(NC(=O)c3ccco3)o2)c(C)c1,activity,[1],70.7%
same,activity,[2],58.6%
CCOc1ccc(C(=O)N/N=C/c2ccccc2[N+](=O)[O-])cc1,activity,[1],68%
same,activity,[2],62.8%
CS(=O)(=O)c1nc(-c2ccc(Br)cc2)cc(-c2ccccc2)c1C#N,activity,[1],94%
same,activity,[2],98.9%
O=C(CSc1nnc(-c2ccccc2Cl)o1)Nc1ccccn1,activity,[1],68.8%
same,activity,[2],74%
Cc1cc(C)cc(N2C(N)=NC(N)=NC2c2cccc(Cl)c2)c1 (centres undefined),activity,[1],57.8%
same,activity,[2],74.3%
OC(c1cc(-c2cccc(Cl)c2)nc2ccccc12)C1CCCCN1 (centres undefined),activity,[1],71.2%
same,activity,[2],82.1%
Cc1ccc(C2CC2c2n[nH]c(=S)n2-c2ccc(Cl)cc2)cc1 (centres undefined),activity,[1],63%
same,activity,[2],45.3%
COc1cccc(-c2cc3nc(-c4ccccc4)cc(N4CCN(C(=O)c5ccoc5)CC4)n3n2)c1,activity,[1],82%
same,activity,[2],73.8%
c1ccc(COc2ncnc3c2ncn3CCCNCC(c2ccccc2)c2ccccc2)cc1,activity,[1],18.2%
same,activity,[2],41.5%
CCCCCCCN(C(=O)CCl)c1ccccc1C,activity,[1],99.6%
same,activity,[2],98.1%
Cc1ccc(NC(=O)c2ccc3nsnc3c2)c(Cl)c1,activity,[1],60.6%
same,activity,[2],58.2%
CC(NC(=O)CCl)c1ccc(Cl)c(Cl)c1 (centres undefined),activity,[1],51%
same,activity,[2],81.5%
CC(C)c1ccc(NC(=O)Nc2nc(C(N)COCc3ccccc3)cs2)cc1 (centres undefined),activity,[1],47.9%
same,activity,[2],80.4%
CCOC(=O)CSc1nc(-c2ccncc2)ccc1C#N,activity,[1],55.8%
same,activity,[2],55.1%
CCOC(=O)c1cnc2c(-c3ccccc3)cnn2c1C,activity,[1],50%
same,activity,[2],35.7%
Cc1ccc(-n2[nH]c(C)c(C=Nc3ccc4[nH]c(=O)[nH]c4c3)c2=O)cc1C,activity,[1],51.4%
same,activity,[2],41.5%
Cc1nn(-c2ccccc2)c(C)c1/C=N/NC(=O)c1cc(-c2ccc(Cl)s2)[nH]n1,activity,[1],70.1%
same,activity,[2],72.8%
Cc1cccnc1Nc1nc(-c2ccccn2)cs1,activity,[1],38.4%
same,activity,[2],63.1%
COc1ccc(N2Cc3ccc(OC)c(OC)c3C2=O)cc1,activity,[1],40.6%
same,activity,[2],37.8%
O=C(CCl)Nc1ccccc1C(=O)Nc1ccc2c(c1)OCO2,activity,[1],74.1%
same,activity,[2],73.8%
COc1ccc2oc(C(=O)Nc3nc4ccccc4[nH]3)c(C)c2c1,activity,[1],89.7%
same,activity,[2],85.3%
Nc1c(N(CCC2=CCCCC2)C(=O)COc2ccc(F)cc2)c(=O)[nH]c(=O)n1Cc1ccccc1,activity,[1],27.3%
same,activity,[2],23%
CCOc1ccc(OCC)c(NC(=O)C2CCN(c3nn4c(=O)cc(C)nc4s3)CC2)c1,activity,[1],82%
same,activity,[2],81.3%
CNc1nc(N/N=C/c2cc([N+](=O)[O-])ccc2F)nc(Nc2ccccc2)n1,activity,[1],71.5%
same,activity,[2],86.5%
Nc1c(C(=O)Nc2nc3ccccc3s2)sc2nc(-c3cccs3)ccc12,activity,[1],97.8%
same,activity,[2],98.7%
O=c1[nH]c(Nc2nc3ccccc3o2)nc2c1CCCC2,activity,[1],79.8%
same,activity,[2],57%
CCC(C)c1ccc(O)c(/C=N/O)c1 (centres undefined),activity,[1],38%
same,activity,[2],56.6%
O=c1c2ccccc2oc2ccc(NCCCn3ccnc3)cc12,activity,[1],44%
same,activity,[2],30.3%
O=C(NCc1cccnc1)/C(=C\c1ccc(-c2ccc(Cl)c(Cl)c2)o1)S(=O)(=O)c1ccccc1,activity,[1],98.1%
same,activity,[2],99.2%
c1ccc2nc(-c3ccc(N4CCOCC4)cc3)ccc2c1,activity,[1],72.2%
same,activity,[2],69%
O=C(N/N=C/c1cccs1)c1ccc2c(c1)OCO2,activity,[1],71.7%
same,activity,[2],66%
C(=N\NC1=Nc2cccc3cccc1c23)/c1ccccn1,activity,[1],50.6%
same,activity,[2],43%
Cc1ccc(C(=O)NC2CCCCCCC2)c(Cl)c1,activity,[1],62.7%
same,activity,[2],53.6%
COc1ccc2cc(-c3ccccc3)ncc2c1,activity,[1],63.8%
same,activity,[2],63.7%
CCN1CCN(Cc2ccc(NC(=O)c3cc(NC(=O)c4cncc(-c5cccs5)c4)cc(OC)c3)cc2C(F)(F)F)CC1,activity,[1],68%
same,activity,[2],91.9%
CCc1ccc(Nc2n[n+](-c3ccccc3)c(-c3ccc(N(CC)CC)cc3)s2)cc1,activity,[1],45.2%
same,activity,[2],41.2%
NC(=O)c1ccsc1NC(=O)c1ccc2c(c1)CCCC2,activity,[1],89.5%
same,activity,[2],86.7%
O=C(Nc1ccccc1)c1nc[nH]c1C(=O)Nc1ccccc1F,activity,[1],62%
same,activity,[2],62.5%
C#CCSc1nnc(-c2ccc(C)cc2)o1,activity,[1],97.6%
same,activity,[2],93.2%
CC(=O)c1ccc(NC(=O)Nc2ccccc2)cc1,activity,[1],65.2%
same,activity,[2],68.3%
Cc1cc(C)cc(NC(=O)/C(C#N)=C/c2cn(CC(=O)NCc3ccco3)c3ccccc23)c1,activity,[1],62.1%
same,activity,[2],77.7%
CC(C)(C)C(=O)N1CCc2cc(-c3csc(N)n3)ccc21,activity,[1],91.8%
same,activity,[2],88.1%
N#Cc1ccccc1N/C=C/C(=O)c1ccc(Cl)cc1,activity,[1],48.7%
same,activity,[2],53.1%
COc1ccccc1/C=C/C(=O)Nc1ccc2c(c1)OCCO2,activity,[1],66.6%
same,activity,[2],73.5%
COc1ccc(CSc2nc3ccccc3[nH]2)cc1,activity,[1],70.8%
same,activity,[2],83.3%
C=CCn1c(C)cc(C(=O)COC(=O)c2n[nH]c(=O)c3ccccc23)c1C,activity,[1],74.4%
same,activity,[2],57.4%
Cc1ccc(C(=O)Nc2nc3c(s2)CCCC3)o1,activity,[1],70.4%
same,activity,[2],69.2%
CCOc1ccc(C(=O)Nc2nnc(NC(=S)Nc3ccccc3)s2)cc1,activity,[1],59.8%
same,activity,[2],61.6%
CSc1ccc(/C=C/C(=O)c2c(O)cc(C)oc2=O)cc1,activity,[1],78.7%
same,activity,[2],82.2%
CC1=C(C(=O)Nc2ccccc2)C(c2ccc(C)cc2)N=C(Nc2nc3ccccc3o2)N1 (centres undefined),activity,[1],41%
same,activity,[2],76%
Nc1ccc(-c2cnc(-c3ccc(N)cc3)nc2)cc1,activity,[1],74.7%
same,activity,[2],71.7%
O=C(CCS(=O)(=O)c1ccccc1)Nc1ccc(-c2nc3ccccc3s2)cc1,activity,[1],58%
same,activity,[2],42.8%
Cc1cccc(NC(=O)c2ccc3c(Cl)c4c(nc3c2)CCCC4)n1,activity,[1],77.1%
same,activity,[2],80%
N/C(=N\OC(=O)c1ccccc1Cl)c1cccnc1,activity,[1],67.2%
same,activity,[2],70.6%
O=C(/C=C/c1cccs1)N1CCc2ccccc21,activity,[1],59.8%
same,activity,[2],55.5%
C=CCNC(=O)c1cc(-c2ccc3c(c2)OCO3)on1,activity,[1],63.3%
same,activity,[2],61.1%
O=C(Nc1cc2ccccc2oc1=O)c1ccccc1,activity,[1],54.1%
same,activity,[2],52%
C=CCNC(=S)N/N=C/c1ccc(C(F)(F)F)cc1,activity,[1],18.5%
same,activity,[2],8.22%
CCOc1ccc(-c2cc(C(=O)N/N=C/c3cccnc3)c3ccccc3n2)cc1,activity,[1],74.2%
same,activity,[2],74.4%
CCSc1ccc(-c2cc(NC=O)c3ncc(-c4cccc(C(=O)NCCN(C)C)c4)n3c2)cc1,activity,[1],50.4%
same,activity,[2],87.7%
COc1ccc(-c2cn3cc(C)ccc3n2)cc1OC,activity,[1],74.7%
same,activity,[2],77%
Oc1cccc(/C=N/Nc2cccc3cccnc23)c1,activity,[1],48.6%
same,activity,[2],34.2%
CC(C)c1ccc(NC(=O)CSc2ncccc2C(=O)Oc2cccc([N+](=O)[O-])c2)cc1,activity,[1],68.1%
same,activity,[2],61.5%
COc1ccc(C(=O)NC(=O)Nc2cc(C)ccn2)cc1,activity,[1],95.3%
same,activity,[2],95.4%
O=C(/C=C/c1ccc(F)cc1)NC(=S)Nc1ccccc1C(=O)NC1CCCCC1,activity,[1],-1.65%
same,activity,[2],-0.275%
Nc1ccc(-c2ncc(-c3ccccc3)o2)cc1,activity,[1],28.2%
same,activity,[2],29.8%
CC(C)(C)OC(=O)NCCCC[C@H](NC(=O)c1[nH]cnc1C(=O)Nc1ccccc1)C(=O)OC(C)(C)C,activity,[1],74.2%
same,activity,[2],58.6%
COc1ccc(/C=C(\C#N)c2nc3ccccc3[nH]2)cc1O,activity,[1],56.5%
same,activity,[2],72.5%
Cc1ccc2sc(NC(=O)CSc3nc(C)cc(C)c3C#N)nc2c1,activity,[1],71.5%
same,activity,[2],57.3%
Cc1ccc2nc(-c3ccccn3)[nH]c2c1,activity,[1],81%
same,activity,[2],83.9%
O=C(N/N=C/c1ccccc1[N+](=O)[O-])c1ccc2c(c1)OCCO2,activity,[1],95.4%
same,activity,[2],94.5%
